CXXC DNA block – inhibitors of human MLL CXXC domain-DNA interaction. Q03164. MLL-CXXC / FITC-HOXA9 DNA fluorescence polarization. Potency, µM (highest dose often 115 µM), for the others: at the top dose activity change, negative = inhibition, actives largely listed as inhibitors. hit rate 0.037% among 290,000; active = well fitted inhibition curve with a large enough effect in the polarisation, with a control signal flat, not every such curve was filed as active; inconclusive = small, poorly fitted or top-dose-only effect, or effect the other way, or a change in a side signal; inactive = no such curve, though single readings can be large or run the other way; the % refers to the polarisation; note: potency is the fitted concentration of half-maximal effect
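Purified MLL-CXXC (added from a 7 uM solution) was preincubated 5 min at ambient with pinned compounds in 50 mM Tris-HCl pH 7.5, 50 mM NaCl, 1 mM DTT, 0.05% BSA. Fluorescein-labeled HOX-A9 DNA (50 nM solution) followed, 30 min, then polarization read.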
KCNH2 3.1 inh – inhibitors of human KCNH2 3.1 potassium channel isoform. U2OS KCNH2 3.1, thallium flux FluxOr; stronger effect = lower value. activity change, % (tested at about 1.8 µM). hit rate 0.95% among 340,000;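 active = maximum activity change below -70%; inconclusive = maximum activity change from -70% to -50%; inactive = maximum activity change above -50%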;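 note: thallium influx rate constant from kinetic fluorescence after stimulation buffer; % is set by controls: 0 for no effect and ±100 for the full control effect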
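We transduce U2OS cells with the mutant 3.1 virus, culture them overnight, load FluxOr with Red40 quencher for 45 min, then add stimulation buffer and read kinetically for 2 min to derive a normalized rate constant.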
Menin-MLL TR inh – menin-MLL binding inhibition, Texas Red mutant peptide | O00255 | Menin + Texas Red MLL mutant peptide, fluorescence polarization | Potency, µM (top dose mostly 61.6 µM), for the others: at the highest dose FP activity change, negative = inhibition, most hits filed as inhibitors | hit rate 0.23% among 270,000 | AID 1768; active = well fitted inhibition curve with a large enough effect in the polarisation, with a control signal flat, not every such curve was filed as active; inconclusive = small, poorly fitted or top-dose-only effect, or effect the other way, or a change in a side signal; inactive = no such curve, though single readings can be large or run the other way; the % refers to the polarisation; note: potency is the fitted concentration of half-maximal effect; % of control where 0% means no effect
hERG WT inh – inhibitors of human wildtype KCNH2 potassium channel; Q12809; U2OS, BacMam KCNH2, thallium flux FluxOr; stronger effect = lower value; activity change, % at 1.84 µM; hit rate 0.37% among 340,000;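 active = maximum activity change below -70%; inconclusive = maximum activity change between -70% and -50%; inactive = maximum activity change above -50%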; note: % is set by controls: 0 for no effect and ±100 for the full control effect
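U2OS cells were transduced with wild-type KCNH2 virus (2.03 x 10^8 / mL) for 4 h at room temperature, then cultured overnight at 37 C. Thallium flux was read with FluxOr dye. Rate constants were normalized to DMSO controls.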
Menin MLL FP FL – inhibitors of human menin-MLL interaction, wild-type MLL peptide; 290,000 tested, under 10 active; FP activity change, % at 61.4 µM; AID 1766; Fluorescence polarization, fluorescein-MLL peptide displacement from menin; active = well fitted curve in the direction sought with a large enough effect in the polarisation, not every such curve was filed as active; inconclusive = small, poorly fitted or top-dose-only effect, or effect the other way, or a change in a side signal; inactive = no such curve, though single readings can be large or run the other way; the % refers to the polarisation; note: % of control where 0% means no effect
The depositor's hits bear a star; ? = inconclusive; / = not tested or not shown; [ ] = dose if it differs, or a comment. Most compounds without a hit are left out; they make up all but 1.1% or so of the library.

SMILES | CXXC DNA block | KCNH2 3.1 inh | Menin-MLL TR inh | hERG WT inh | Menin MLL FP FL
CC(=O)C[C@H](c1ccccc1)c1c(O)c2ccccc2oc1=O | / | / | -6.4% | / | 0.2
CS(=O)(=O)c1ccc(C2=C(CNC(=O)c3cccnc3)[C@H]3CC[C@@H](C2)N3Cc2ccccc2)cc1 | / | ? | / | -26.1 | /
CC(C)(CN)CC(=O)O | -15.8% | 8.1 | / | -254.3* | 1.1
CSc1ccc(C(=O)C2CCCN(Cc3cc4ccccc4[nH]3)C2)cc1 (configuration not stated) | 3.0% | -104.5* | 11.3% | -18.2 | 1.6
O=C(O)CNC(=O)[C@@H](CS)Cc1ccccc1 | / | / | -8.0%[24.8 µM] | / | -5.4[24.8 µM]
CCOC(=O)C1(CCc2ccccc2)CCN(Cc2cccc3cnccc23)CC1 | -17.2% | ? | ? | 5.0 | -0.7
Fc1ccc(Cn2nnnc2CN2CCC(n3nnc4cc(C(F)(F)F)ccc43)CC2)cc1 | 18.1% | -98.2* | / | -22.0 | -1.7
CS(=O)(=O)c1ccc(C2=C(CNC(=O)c3ccc([N+](=O)[O-])cc3)[C@H]3CC[C@@H](C2)N3Cc2ccccc2)cc1 | / | -101.4* | / | -85.7* | /
COc1ccc(CN2CC=C(c3ccc(F)cc3)CC2)cc1Br | 10.8% | -139.2* | 2.9% | 11.1 | -1.0
CCOC(=O)C1(c2ccccc2)CCN(CCC(=O)Nc2ccc(OC)cc2)CC1 | / | -31.9 | / | 55.9 | /
CC1CC2OC2/C=C\C=C/C(=O)Cc2c(Cl)c(O)cc(O)c2C(=O)O1 (configuration not stated) | / | / | ? | / | 1.2
CN1CCN(c2ccc([N+](=O)[O-])c3no[n+]([O-])c23)CC1 | ? | -0.6 | / | -1.8 | ?
Cc1nc2ccccc2n1C1CCN(Cc2nnnn2CCc2ccccc2)CC1 | -3.2% | -81.7* | -8.3% | -23.4 | -1.1
O=[N+]([O-])c1cccc(CN2CCN(Cc3ccc(Cl)cc3)CC2)c1 | -3.5% | -83.6* | -11.7% | -8.8 | -4.5
FC1(F)C(F)(F)C(F)(F)C2(F)C(F)(F)C(F)(F)C(F)(F)C(F)(F)C2(F)C1(F)F (configuration not stated) | ? | / | -3.6% | / | ?
O=S1(=O)CC2(N3CCOCC3)CCCCCCC21 (configuration not stated) | -0.5% | 2.6 | -15.9% | -5.3 | 1.5
CC(C)N1CCN(Cc2cccc([N+](=O)[O-])c2)CC1 | 10.1% | 3.2 | 9.0% | -0.1 | 0.1
O=[N+]([O-])c1ccc(N(CCO)CCO)c2c1no[n+]2[O-] | / | -92.0* | / | -33.8 | /
CCOC(=O)c1cccc(C2=C(CNC(=O)c3nccs3)[C@H]3CC[C@@H](C2)N3Cc2ccccc2)c1 | / | -84.5* | / | 18.3 | /
Cc1ncoc1C(=O)NCC1=C(c2ccc(S(C)(=O)=O)cc2)C[C@@H]2CC[C@H]1N2CCOc1ccccc1 | / | ? | / | -46.0 | /
CS(=O)(=O)c1ccc(C2=C(CNC(=O)c3ccc([N+](=O)[O-])cc3)[C@H]3CC[C@@H](C2)N3CCOc2ccccc2)cc1 | / | -110.5* | / | -91.9* | /
NC(N)=NCCC[C@@H](N)C(=O)O | / | / | 11.0%[24.8 µM] | / | ?
FC(F)(F)c1ccc2c(c1)ncn2C1CCN(Cc2nnnn2C2CCCCC2)CC1 | -4.4% | ? | -2.9% | 7.4 | 3.7
O=C(NCC1=C(c2ccc3ccccc3c2)C[C@@H]2CC[C@H]1N2Cc1ccco1)c1cccnc1 | / | -21.1 | / | 0.9 | /
O=C(c1cc(-c2ccc(Cl)cc2)n(-c2ccc(Cl)cc2Cl)n1)N1CCOCC1 | 0.1% | -103.6* | ? | -49.0 | 3.9
SMILES | CXXC DNA block | KCNH2 3.1 inh | Menin-MLL TR inh | hERG WT inh | Menin MLL FP FL
CCN(CC)c1ccc(CN2CC=C(c3ccc(F)cc3)CC2)cc1 | 2.0% | -23.8 | -20.9% | 29.5 | 1.0
CC(=O)OC1CC[C@@]2(C)C(=CC[C@H]3[C@@H]4CC[C@H](C(C)=O)[C@@]4(C)CC[C@@H]32)C1 (some centres not stated) | / | / | -11.8% | / | ?
Fc1ccc2c(c1)nnn2C1CCN(Cc2nnnn2CCc2ccccc2)CC1 | -3.5% | -0.6 | 2.9% | 0.7 | -1.3
CCC(=Nc1ccc2c(c1)CCC2)c1c(O)n(-c2ccc(OC)cc2)c(=O)[nH]c1=O | -4.8% | 3.9 | / | -104.3* | 2.2
CCOC(=O)C1(CCc2ccccc2)CCN(Cc2cccc3c2OCO3)CC1 | -2.6% | -97.4* | ? | -111.6* | -2.3
CCOC(=O)N1CCCN(/[N+]([O-])=N/Oc2ccc([N+](=O)[O-])cc2[N+](=O)[O-])CC1 | / | / | ? | / | -8.7
CN1C[C@H](C(=O)N[C@]2(C)O[C@@]3(O)[C@H]4CCCN4C(=O)[C@H](Cc4ccccc4)N3C2=O)C[C@H]2c3cccc4[nH]cc(c34)C[C@@H]21 | / | / | -5.6%[24.8 µM] | / | ?
O=S1(=O)CC2(N3CCOCC3)CCCCC21 (configuration not stated) | -4.3% | -94.0* | -8.4% | -14.7 | 1.6
COc1ccc2c(c1)CCC1[C@@H]2CCC2(C)[C@@H](NCCCCCCN3C(=O)C=CC3=O)CC[C@@H]12 (some centres not stated) | / | / | -3.8%[24.8 µM] | / | ?
Cc1nc2cc(C(F)(F)F)ccc2n1C1CCN(Cc2nnnn2Cc2ccc3c(c2)OCO3)CC1 | -5.5% | -76.6* | -6.4% | -16.3 | 2.9
O=C(NCC1=C(c2cccc3ccccc23)C[C@@H]2CC[C@H]1N2Cc1ccco1)c1ccc([N+](=O)[O-])cc1 | / | -93.3* | / | -24.1 | /
Cc1nc2cc(C(F)(F)F)ccc2n1C1CCN(Cc2nnnn2Cc2cccs2)CC1 | -0.2% | -74.9* | 1.8% | -19.8 | 4.5
Oc1ccc2c3c1O[C@H]1c4[nH]c5ccccc5c4C[C@@]4(O)[C@@H](C2)N(CC2CC2)CC[C@]314 | / | -70.5* | / | 34.0 | /
[Cl-].[Cl-].[Hg+2] | -13.2% | / | -10.3% | / | -3.3
COc1ccc2c(c1OC)CN1CCc3cc4c(cc3[C@H]1C2)OCO4 | 5.8%[51.4 µM] | / | -13.1%[24.8 µM] | / | -3.6[24.8 µM]
COc1ccc2c(c1OC)CN(C)CCc1cc3c(cc1C(=O)C2)OCO3 | 3.0% | -83.5* | -24.2% | -47.5 | -5.1
NC(N)=NN=C(/C=C/c1ccc([N+](=O)[O-])o1)/C=C/c1ccc([N+](=O)[O-])o1 | 5.4% | / | -7.7% | / | ?
CCOC(=O)C1(c2ccccc2)CCN(CCC(C#N)(c2ccccc2)c2ccccc2)CC1 | 9.8% | -88.0* | -0.8% | -44.7 | 1.8
OC(c1cccc(Cl)c1)(c1cccc(Cl)c1)C1CN2CCC1CC2 (configuration not stated) | -7.3% | -86.5* | -8.3% | ? | 3.0
CC(=O)Oc1c2c(c(CC=C(C)C)c3c1C(=O)C1=CC4CC5C(C)(C)OC(C/C=C(\C)C(=O)O)(C4=O)[C@]15O3)OC(C)(CCC=C(C)C)C=C2 (some centres not stated) | / | / | 4.8% | / | 10.4
c1ccc(CCn2nnnc2CN2CCC(n3nnc4ccccc43)CC2)cc1 | -5.5% | -17.4 | -2.2% | 7.4 | -0.2
COc1ccc(NP(=O)(Oc2ccc(Cl)cc2)Oc2ccc(Cl)cc2)cc1OC | -5.6% | -112.6* | 7.1% | -29.5 | 2.2

Screening data: PubChem, National Center for Advancing Translational Sciences (NCATS)
